Screen size: about 5,500 compounds; about 2,000 (36%) were called active. Roughly 18% stayed inconclusive and do not appear here. No stated cut-off is given here; in the data, active means normalized growth mostly below about 0.91 (no sharp cut-off); inconclusive means no clear call, values can overlap the other calls; inactive means mostly above about 0.92. The list shows a part of the results.
Experiment: chemical genetic growth profiling, strain panel (AID 1159580);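 further: tested at 20 µM; growth read once vehicle control cultures reached saturation at 30 °C; 1 = growth at the plate median or of vehicle wells; lower values mean less growth of the strain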
Settings: S. cerevisiae deletion strains, growth OD
[1] = locus YAR019C, strain CDC15, active compounds read low
[2] = locus YBL105C, strain PKC1, active compounds read low
[3] = locus YBR135W, strain CKS1, active compounds read low
[4] = locus YBR136W, strain MEC1, active compounds read low
[5] = locus YBR160W, strain CDC28, active compounds read low
[6] = locus YDL017W, strain CDC7, active compounds read low
[7] = locus YDL028C, strain MPS1, active compounds read low
[8] = locus YDL101C, strain DUN1, active compounds read low
[9] = locus YDL108W, strain KIN28, active compounds read low
[10] = locus YDL132W, strain cdc53, active compounds read low
[11] = locus YDL214C, strain PRR2, active compounds read low
[12] = locus YDR052C, strain DBF4, active compounds read low
[13] = locus YDR054C, strain cdc34, active compounds read low
[14] = locus YDR226W, strain ADK1, active compounds read low
[15] = locus YDR477W, strain SNF1, active compounds read low
[16] = locus YER123W, strain YCK3, active compounds read low
[17] = locus YER133W, strain GLC7, active compounds read low
[18] = locus YFL009W, strain cdc4, active compounds read low
[19] = locus YFL029C, strain CAK1, active compounds read low
[20] = locus YFR003C, strain YPI1, active compounds read low
[21] = locus YFR019W, strain FAB1, active compounds read low
[22] = locus YFR028C, strain CDC14, active compounds read low
[23] = locus YGR040W, strain KSS1, active compounds read low
[24] = locus YGR052W, strain FMP48, active compounds read low
[25] = locus YGR092W, strain DBF2, active compounds read low
[26] = locus YHR030C, strain SLT2, active compounds read low
[27] = locus YHR079C, strain IRE1, active compounds read low
[28] = locus YHR082C, strain KSP1, active compounds read low
[29] = locus YHR205W, strain SCH9, active compounds read low
[30] = locus YIL147C, strain SLN1, active compounds read low
[31] = locus YJL095W, strain BCK1, active compounds read low
[32] = locus YJL128C, strain PBS2, active compounds read low
[33] = locus YJL157C, strain FAR1, active compounds read low
[34] = locus YJR016C, strain ILV3, active compounds read low
[35] = locus YJR066W, strain TOR1 (second series), active compounds read low
[36] = locus YJR066W, strain TOR1, active compounds read low
[37] = locus YKL048C, strain ELM1, active compounds read low
[38] = locus YKL067W, strain YNK1, active compounds read low
[39] = locus YKL101W, strain HSL1, active compounds read low
[40] = locus YKL193C, strain SDS22, active compounds read low
[41] = locus YKL203C, strain TOR2, active compounds read low
[42] = locus YLR113W, strain HOG1, active compounds read low
[43] = locus YLR133W, strain CKI1, active compounds read low
[44] = locus YLR403W, strain SFP1, active compounds read low
[45] = locus YML070W, strain DAK1, active compounds read low
[46] = locus YMR001C, strain CDC5, active compounds read low
[47] = locus YMR205C, strain PFK2 (second series), active compounds read low
[48] = locus YMR277W, strain FCP1, active compounds read low
[49] = locus YNL006W, strain LST8, active compounds read low
[50] = locus YNL020C, strain ARK1, active compounds read low
[51] = locus YNL161W, strain CBK1, active compounds read low
[52] = locus YNL183C, strain NPR1, active compounds read low
[53] = locus YNL207W, strain RIO2, active compounds read low
[54] = locus YNL222W, strain SSU72, active compounds read low
[55] = locus YNL307C, strain MCK1 (second series), active compounds read low
[56] = locus YOL078W, strain AVO1, active compounds read low
[57] = locus YOL136C, strain PFK27, active compounds read low
[58] = locus YOR061W, strain CKA2, active compounds read low
[59] = locus YOR119C, strain RIO1, active compounds read low
[60] = locus YOR231W, strain MKK1, active compounds read low
[61] = locus YOR329C, strain SCD5, active compounds read low
[62] = locus YPL031C, strain PHO85, active compounds read low
[63] = locus YPL153C, strain RAD53, active compounds read low
[64] = locus YPL204W, strain HRR25, active compounds read low
[65] = locus YPL209C, strain IPL1, active compounds read low
[66] = locus YPL256C, strain CLN2, active compounds read low
[67] = locus YPR025C, strain CCL1, active compounds read low
[68] = locus YPR106W, strain ISR1, active compounds read low
[69] = locus YPR111W, strain DBF20, active compounds read low
[70] = strain NNK1, active compounds read low
[71] = strain TSCII, active compounds read low

Measured: normalized growth

CC(C)(C)c1ccc(C(=O)NNc2c(Cl)cccc2Cl)cc1
active: [42] 0.726 | [66] 0.834
inactive: [1] 0.977 | [2] 0.952 | [3] 0.948 | [4] 0.97 | [5] 0.958 | [6] 0.973 | [7] 0.98 | [8] 0.985 | [9] 0.965 | [10] 0.968 | [11] 0.9 | [12] 0.974 | [13] 0.981 | [14] 0.986 | [15] 0.948 | [16] 0.904 | [17] 0.939 | [18] 0.975 | [19] 0.978 | [20] 0.974 | [21] 0.933 | [22] 0.973 | [23] 0.918 | [24] 0.946 | [25] 0.894 | [26] 0.864 | [27] 0.885 | [28] 0.974 | [29] 0.86 | [30] 0.974 | [31] 0.898 | [32] 0.878 | [33] 0.88 | [34] 0.966 | [35] 0.868 | [36] 0.959 | [37] 0.954 | [38] 0.892 | [39] 0.89 | [40] 0.974 | [41] 1.01 | [43] 0.89 | [44] 0.893 | [45] 0.862 | [46] 0.971 | [47] 0.888 | [48] 0.971 | [49] 0.978 | [50] 0.889 | [51] 0.981 | [52] 0.887 | [53] 0.974 | [54] 0.969 | [55] 0.902 | [56] 0.967 | [57] 0.85 | [58] 0.874 | [59] 0.985 | [60] 0.832 | [61] 0.981 | [62] 0.935 | [63] 0.92 | [64] 0.947 | [65] 0.968 | [67] 0.962 | [68] 0.944 | [69] 0.995 | [70] 0.943 | [71] 0.972

CCN(CC)CCNC(=O)c1c(-c2c(Cl)cccc2Cl)noc1C
inactive: locus YAL013W, strain DEP1, active compounds read low 0.996 | locus YBR229C, strain ROT2, active compounds read low 1.01 | locus YCL061C, strain MRC1, active compounds read low 1.02 | [8] 1 | locus YDR150W, strain NUM1, active compounds read low 0.903 | locus YEL061C, strain CIN8, active compounds read low 1.04 | locus YGR078C, strain PAC10, active compounds read low 1.01 | [26] 1.07 | locus YHR087W, strain rtc3, active compounds read low 0.998 | locus YJR043C, strain POL32, active compounds read low 1.03 | locus YJR075W, strain HOC1, active compounds read low 0.982 | locus YLR039C, strain RIC1, active compounds read low 1.16 | locus YLR058C, strain SHM2 (second series), active compounds read low 0.99 | locus YLR085C, strain ARP6, active compounds read low 1.05 | locus YLR262C, strain YPT6, active compounds read low 1.15 | locus YML094W, strain GIM5, active compounds read low 1.02 | locus YMR219W, strain ESC1, active compounds read low 1.01 | locus YMR263W, strain SAP30, active compounds read low 0.992 | locus YNL153C, strain GIM3, active compounds read low 0.99 | locus YNL298W, strain CLA4 (second series), active compounds read low 1.05 | locus YNL322C, strain KRE1, active compounds read low 1 | locus YNR030W, strain Alg12, active compounds read low 1.02 | locus YOL006C, strain TOP1, active compounds read low 1.03 | locus YPL055C, strain LGE1, active compounds read low 0.99 | locus YPL241C, strain CIN2, active compounds read low 1.01 | locus YPR135W, strain CTF4, active compounds read low 0.973

Cc1onc(-c2c(Cl)cccc2Cl)c1C(=O)NC(C)(C)CC(C)(C)C
inactive: [1] 0.998 | [2] 0.99 | [3] 0.991 | [4] 0.989 | [5] 0.997 | [6] 0.997 | [7] 0.976 | [8] 0.994 | [9] 0.983 | [10] 0.992 | [11] 0.945 | [12] 0.991 | [13] 0.995 | [14] 0.999 | [15] 0.977 | [16] 0.919 | [17] 0.97 | [18] 0.995 | [19] 0.998 | [20] 0.992 | [21] 0.972 | [22] 0.995 | [23] 0.956 | [24] 1.04 | [25] 0.969 | [26] 1.12 | [27] 1.05 | [28] 1.08 | [29] 0.955 | [30] 0.99 | [31] 1.07 | [32] 0.945 | [33] 0.953 | [34] 0.992 | [35] 0.951 | [36] 1.09 | [37] 0.982 | [38] 0.961 | [39] 0.953 | [40] 0.996 | [41] 1.04 | [42] 0.962 | [43] 0.965 | [44] 0.927 | [45] 0.932 | [46] 0.998 | [47] 0.966 | [48] 0.998 | [49] 0.988 | [50] 0.971 | [51] 0.995 | [52] 1.03 | [53] 0.991 | [54] 0.989 | [55] 1 | [56] 0.992 | [57] 0.95 | [58] 0.959 | [59] 0.992 | [60] 1.02 | [61] 0.994 | [62] 0.979 | [63] 0.964 | [64] 0.977 | [65] 0.993 | [66] 1.08 | [67] 0.992 | [68] 0.993 | [69] 0.989 | [70] 0.99 | [71] 0.995

Source: PubChem BioAssay AID1159580 (chemical genetic matrix, 2015)
